Source: PubChem BioAssay
Calls of active or inactive are those of the source.

Legend:
[1] = system: Wnt5a (protein binding on small-molecule microarray); assay: small molecules binding Wnt5a protein – biophysical, small-molecule microarray, 635/667 nm fluorescence, primary screen (AID 1142); conditions: 635 nm fluorescence, higher = more signal;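 note: fluorescence read at 667 nm with signal to noise per printed feature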
[2] = ATP-based viability of Huh7 replicon cells – cell-based, CellTiter-Glo luminescence, basal, 48 h, cytotoxicity control for HCV replication inhibitor project, primary screen (AID 1143); conditions: higher = more signal, called active from +8 up or from −8 down;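 note: Huh7 hepatoma cells carrying a hepatitis C replication reporter with no stimulus; test concentration not given here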
[3] = basal CRE-LacZ reporter activity in PC12 – cell-based, unstimulated, primary screen (AID 1145); conditions: no forskolin, luminescence, 4.5 h, higher = more signal, called active from +8 up or from −8 down
[4] = forskolin-driven CRE-LacZ activity in PC12 – cell-based, CRE-LacZ reporter, forskolin-stimulated, primary screen (AID 1146); conditions: luminescence, 4.5 h, higher = more signal, called active from +8 up or from −8 down;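 note: PC12 cells with 6xCRE LacZ reporter stimulated by forskolin 10 µM; beta-galactosidase reporter signal reflecting CREB driven transcription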
[5] = target: Streptavidin (Streptomyces avidinii) (UniProt P22629); assay: compounds binding control protein streptavidin – biophysical, small-molecule microarray, 635/667 nm fluorescence, artefact control for SMM compound annotation, primary screen (AID 1147); conditions: higher = more signal;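 note: signal reflects streptavidin binding to arrayed compounds as a control protein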
[6] = probe aInhba binding on compound microarray – biochemical, small-molecule microarray, 635/667 nm fluorescence, primary screen (AID 1148); conditions: higher = more signal;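 note: score merges 667nm spot fluorescence with signal-to-noise for antibody binding to printed compounds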
Torsin-1A (Homo sapiens) [7] = target: Torsin-1A (Homo sapiens) (UniProt O14656); assay: TOR1A wild-type binding on microarray – cell lysate, small-molecule microarray, lysate, 635/667 nm, primary screen (AID 1149); conditions: COS7 hTOR1A-WT lysate, 635 nm fluorescence, higher = more signal
Torsin-1A (Homo sapiens) [8] = target: Torsin-1A (Homo sapiens) (UniProt O14656); assay: torsin A mutant lysate binding on microarrays – cell lysate, small-molecule microarray, COS7 lysate, 635/667 nm fluorescence, primary screen (AID 1150); conditions: COS7 hTOR1A mutant lysate, 635 nm fluorescence, higher = more signal;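 note: score pools 667 nm emission and signal to noise measuring lysate protein binding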
[9] = system: Sonic hedgehog protein (Shh); assay: Sonic hedgehog microarray binding compounds – biochemical, small-molecule microarray, 635/667 nm fluorescence, primary screen (AID 1151); conditions: 635 nm fluorescence, higher = more signal;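 note: Shh protein binding to compounds spotted on small-molecule microarray slides; score combines spot fluorescence intensity with signal-to-noise across triplicate slides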
[10] = optical density shifts of acrAB sulA E. coli – strain DRC41, OD650, 48 h, E. coli filamentation inducer project, primary screen (AID 1152); conditions: higher = more signal, called active from +8 up or from −8 down;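 note: E. coli MC1000 strain DRC41 lacking acrAB efflux pump and sulA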
[11] = probe aLefty1 binding on compound microarray – biochemical, small-molecule microarray, 635/667 nm fluorescence, primary screen (AID 1153); conditions: higher = more signal;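 note: score merges spot fluorescence with signal-to-noise ratio from the scanned slide images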
[12] = plasmodial surface anion channel blockers, osmotic lysis – cell-based, P. falciparum Indochina, OD700, 1 h, primary screen (AID 1154); conditions: P. falciparum Indochina infected RBC osmotic lysis, higher = more signal, called active from +8 up or from −8 down
[13] = plasmodial surface anion channel blockers, osmotic lysis – cell-based, P. falciparum Indochina, OD700, 2 h, primary screen (AID 1155);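 note: lysis reports solute entry through the parasite surface anion channel PSAC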; conditions: P. falciparum Indochina infected erythrocytes, higher = more signal, called active from +8 up or from −8 down
[14] = changes in parasitized red cell lysis, either direction – P. falciparum Indochina, OD700, 3 h, PSAC antagonist project, primary screen (AID 1156); conditions: P. falciparum-infected erythrocytes, osmotic lysis, higher = more signal, called active from +8 up or from −8 down
[15] = plasmodial surface anion channel blockers, osmotic lysis – cell-based, P. falciparum Indochina, OD700, 18 h, primary screen (AID 1157); conditions: P. falciparum Indochina infected erythrocytes, osmotic lysis OD700, 18 h; higher = more signal, called active from +8 up or from −8 down
[16] = S6 kinase pathway phospho-S6 level changes – cell-based, A549, cytoblot, luminescence, serum-stimulated, primary screen (AID 1158); conditions: 5 h, higher = more signal;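 note: serum-stimulated A549 lung adenocarcinoma cells; signal is phosphorylated S6 detected by cytoblot immunostaining with HRP secondary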
[17] = target: NADPH oxidase 2 (Homo sapiens) (UniProt P04839); assay: compounds shifting NOX2 Amplex Red fluorescence – cell-based, HEK293-NOX2, PMA-stimulated, NOX inhibitor project, primary screen (AID 1159); conditions: 45 min, higher = more signal, called active from +8 up or from −8 down; note: test concentration not given here
[18] = target: NADPH oxidase 4 (Homo sapiens) (UniProt Q9NPH5); assay: compounds shifting NOX4 Amplex Red fluorescence – cell-based, HEK293-NOX4, tetracycline-induced, NOX inhibitor project, primary screen (AID 1160); conditions: HEK293-NOX4, Amplex Red H2O2 fluorescence, 45 min; higher = more signal, called active from +8 up or from −8 down
[19] = target: NADPH oxidase 5 (Homo sapiens) (UniProt Q96PH1); assay: compounds shifting NOX5 Amplex Red fluorescence – cell-based, HEK293-NOX5, NOX inhibitor project, primary screen (AID 1161); conditions: HEK293-NOX5, ionomycin, 45 min, higher = more signal
[20] = compound effects on lung adenocarcinoma cell viability – A549, calcein-AM fluorescence, 48 h, basal, profiling panel (AID 1162); conditions: higher = more signal; note: test concentration not given here

NADPH oxidase 2 (Homo sapiens), sequence (P04839 whole entry, looked up): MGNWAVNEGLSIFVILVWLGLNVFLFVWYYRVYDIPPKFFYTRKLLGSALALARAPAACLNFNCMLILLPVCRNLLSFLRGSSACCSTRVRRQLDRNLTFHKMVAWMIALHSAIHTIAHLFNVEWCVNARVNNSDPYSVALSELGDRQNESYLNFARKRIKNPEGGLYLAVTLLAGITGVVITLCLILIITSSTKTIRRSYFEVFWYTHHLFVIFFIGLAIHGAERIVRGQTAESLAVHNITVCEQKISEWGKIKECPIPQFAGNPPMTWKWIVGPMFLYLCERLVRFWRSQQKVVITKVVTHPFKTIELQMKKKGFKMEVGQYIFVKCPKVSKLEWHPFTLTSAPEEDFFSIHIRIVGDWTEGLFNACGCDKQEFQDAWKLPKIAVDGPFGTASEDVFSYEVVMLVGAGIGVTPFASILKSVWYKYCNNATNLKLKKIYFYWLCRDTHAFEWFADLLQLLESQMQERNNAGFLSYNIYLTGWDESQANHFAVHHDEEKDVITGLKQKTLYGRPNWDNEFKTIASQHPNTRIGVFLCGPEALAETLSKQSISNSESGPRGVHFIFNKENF
NADPH oxidase 4 (Homo sapiens), sequence (Q9NPH5 whole entry, looked up): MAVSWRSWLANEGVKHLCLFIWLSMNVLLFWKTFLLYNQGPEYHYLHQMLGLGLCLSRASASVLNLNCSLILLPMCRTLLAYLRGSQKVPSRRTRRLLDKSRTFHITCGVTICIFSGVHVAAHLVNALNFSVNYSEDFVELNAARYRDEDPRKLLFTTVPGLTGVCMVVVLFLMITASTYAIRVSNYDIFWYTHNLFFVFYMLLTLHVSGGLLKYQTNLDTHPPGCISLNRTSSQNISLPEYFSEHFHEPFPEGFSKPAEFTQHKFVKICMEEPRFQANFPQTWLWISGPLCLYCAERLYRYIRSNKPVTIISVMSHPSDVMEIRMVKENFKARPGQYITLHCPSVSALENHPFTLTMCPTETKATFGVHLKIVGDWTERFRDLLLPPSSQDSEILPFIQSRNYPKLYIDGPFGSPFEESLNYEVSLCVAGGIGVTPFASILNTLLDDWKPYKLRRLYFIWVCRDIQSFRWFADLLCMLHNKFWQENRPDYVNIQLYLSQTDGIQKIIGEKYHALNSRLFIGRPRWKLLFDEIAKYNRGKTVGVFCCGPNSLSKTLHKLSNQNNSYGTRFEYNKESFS
Torsin-1A (Homo sapiens), sequence (O14656 whole entry, looked up): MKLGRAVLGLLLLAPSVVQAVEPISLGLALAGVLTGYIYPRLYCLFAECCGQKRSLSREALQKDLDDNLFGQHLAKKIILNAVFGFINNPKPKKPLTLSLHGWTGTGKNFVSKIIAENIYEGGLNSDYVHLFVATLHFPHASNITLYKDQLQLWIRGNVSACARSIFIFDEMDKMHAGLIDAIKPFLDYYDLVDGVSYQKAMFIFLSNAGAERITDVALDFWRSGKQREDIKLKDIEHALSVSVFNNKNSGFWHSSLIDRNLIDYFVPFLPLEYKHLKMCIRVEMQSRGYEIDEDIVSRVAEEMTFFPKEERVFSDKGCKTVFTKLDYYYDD
NADPH oxidase 5 (Homo sapiens), sequence (Q96PH1 whole entry, looked up): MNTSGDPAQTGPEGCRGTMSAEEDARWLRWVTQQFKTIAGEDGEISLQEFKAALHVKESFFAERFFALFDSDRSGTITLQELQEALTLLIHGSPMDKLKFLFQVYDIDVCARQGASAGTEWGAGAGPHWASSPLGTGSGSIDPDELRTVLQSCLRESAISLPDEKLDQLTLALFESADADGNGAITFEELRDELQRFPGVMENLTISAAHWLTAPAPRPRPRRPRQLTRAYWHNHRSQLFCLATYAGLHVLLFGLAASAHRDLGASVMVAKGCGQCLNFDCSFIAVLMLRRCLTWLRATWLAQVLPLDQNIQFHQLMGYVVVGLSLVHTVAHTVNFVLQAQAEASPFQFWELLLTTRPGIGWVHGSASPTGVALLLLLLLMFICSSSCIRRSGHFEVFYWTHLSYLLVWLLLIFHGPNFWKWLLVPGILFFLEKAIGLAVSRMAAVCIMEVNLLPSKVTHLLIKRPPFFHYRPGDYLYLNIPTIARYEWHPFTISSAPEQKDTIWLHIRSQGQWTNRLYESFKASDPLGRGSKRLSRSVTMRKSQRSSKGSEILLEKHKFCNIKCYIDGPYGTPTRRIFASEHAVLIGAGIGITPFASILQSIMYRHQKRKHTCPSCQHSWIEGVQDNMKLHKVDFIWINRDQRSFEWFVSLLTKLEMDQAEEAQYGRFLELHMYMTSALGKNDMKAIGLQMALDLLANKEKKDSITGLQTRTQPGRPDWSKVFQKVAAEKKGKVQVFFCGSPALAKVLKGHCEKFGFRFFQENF
Streptavidin (Streptomyces avidinii), sequence (P22629 whole entry, looked up): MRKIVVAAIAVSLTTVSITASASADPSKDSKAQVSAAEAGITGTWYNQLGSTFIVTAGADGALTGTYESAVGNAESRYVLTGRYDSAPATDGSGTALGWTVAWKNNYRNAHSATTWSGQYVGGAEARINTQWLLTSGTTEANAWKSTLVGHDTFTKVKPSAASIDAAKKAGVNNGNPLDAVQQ

SMILES	composite z-score [1]	z-score [2]	z-score [3]	z-score [4]	composite z-score [5]	composite z-score [6]	composite z-score (Torsin-1A (Homo sapiens) [7])	composite z-score (Torsin-1A (Homo sapiens) [8])	composite z-score [9]	z-score [10]	composite z-score [11]	z-score [12]	z-score [13]	z-score [14]	z-score [15]	z-score [16]	z-score [17]	z-score [18]	z-score [19]	z-score [20]
C=CCNC(=O)[C@@H]1[C@H]2C(=O)O[C@H](c3ccccc3)[C@H](c3ccccc3)N2[C@H](c2ccc(O)cc2)[C@@]12C(=O)Nc1ccc(C#Cc3ccc(OC)cc3)cc12	0.212	-4.8 (inactive)	-0.0784 (inactive)	-1.25 (inactive)	1.16	0.0228	0.248	0.286	0.551	2.73 (inactive)	0.159	1.27 (inactive)	-0.224 (inactive)	0.375 (inactive)	-0.957 (inactive)	0.98	1.35 (inactive)	1.23 (inactive)	0.0881	-0.629
O=C1c2ccccc2C(=O)c2cc([C@H]3Oc4ccccc4S(=O)(=O)N4CCC[C@@H]34)ccc21	-0.0879	-4.31 (inactive)	4.29 (inactive)	-1.21 (inactive)	-0.615	-0.0079	-0.474	-0.122	-0.441	3.11 (inactive)	-0.0625	8.47 (active)	0.452 (inactive)	0.544 (inactive)	-1.29 (inactive)	1.1	0.0288 (inactive)	-1.18 (inactive)	0.489	0.326
CCCC[C@@H](O)C1=C(C)C[C@H]2C(=O)N(C)C(=O)[C@H]2[C@H]1CO	-0.0163	-1.36 (inactive)	0.0423 (inactive)	-2.14 (inactive)	-0.242	-0.0736	0.0651	-0.0216	1.18	3.62 (inactive)	-0.239	3.54 (inactive)	-0.526 (inactive)	-0.224 (inactive)	-1.56 (inactive)	0.8	-1.32 (inactive)	0.914 (inactive)	0.794	2.36
CC(=O)NCCCC[C@@H]1NC(=O)[C@@H]2C[C@H](C(=O)O)[C@H](c3cccc(OCCO)c3)N2C1=O	0.45	-0.533 (inactive)	0.151 (inactive)	-0.741 (inactive)	0.397	-0.0403	0.911	0.903	2.12	0.733 (inactive)	-0.138	0.495 (inactive)	0.373 (inactive)	-1.49 (inactive)	0.0814 (inactive)	0.264	-1.16 (inactive)	-0.282 (inactive)	-0.948	0.0822
CO[C@H]1O[C@H](CO)[C@@H](OC(=O)Nc2ccccc2)[C@H](OC(=O)Nc2ccc3c(c2)OCO3)[C@H]1OC(=O)Nc1ccc2c(c1)OCO2	0.229	-3.58 (inactive)	0.754 (inactive)	-2.46 (inactive)	0.142	-0.018	0.505	0.781	0.739	2.12 (inactive)	0.57	4.45 (inactive)	-0.359 (inactive)	0.0835 (inactive)	-1.81 (inactive)	1.21	-3.84 (inactive)	-3.08 (inactive)	-2.05	0.275
CCOC(=O)C[C@H]1[C@H](OC(=O)c2cc3ccccc3oc2=O)[C@@H](NC(=O)c2ccccc2)c2cc(OCCCO)ccc2N1C(=O)Cc1ccc(OC)cc1	0.146	-4.64 (inactive)	8.63 (active)	-2.07 (inactive)	0.0709	0.0464	0.151	0.098	0.251	3.12 (inactive)	-0.0051	3.28 (inactive)	-0.825 (inactive)	0.076 (inactive)	-2.29 (inactive)	2.39	-0.224 (inactive)	0.106 (inactive)	0.874	-0.0571
C#CCOc1ccc(C[C@H]2C(=O)O[C@H](Cc3ccccc3)[C@H](/C=C/C3CC3)N2CC#C)cc1	-0.245	-2.48 (inactive)	-0.414 (inactive)	0.741 (inactive)	-0.0298	-0.183	0.498	0.212	0.145	2.04 (inactive)	-0.279	0.57 (inactive)	-0.251 (inactive)	-0.372 (inactive)	-0.383 (inactive)	0.242	-0.21 (inactive)	0.764 (inactive)	-1.52	-0.743
COc1ccc(CCNC(=O)[C@@]2(Sc3ccc(C)cc3)CC(=O)N(Cc3ccccc3)[C@@H]2c2ccc(CO)cc2I)cc1	-0.221	-1.9 (inactive)	1.13 (inactive)	1.72 (inactive)	-0.225	-0.24	0.272	0.192	-0.631	1.15 (inactive)	-0.321	12.6 (active)	1.57 (inactive)	0.0585 (inactive)	0.572 (inactive)	-0.262	1.82 (inactive)	-1.14 (inactive)	1.78	0.648
C=CCNC(=O)[C@@H]1[C@H]2C(=O)O[C@H](c3ccccc3)[C@H](c3ccccc3)N2[C@H](c2ccc(O)cc2)[C@@]12C(=O)Nc1ccccc12	0.154	-2.84 (inactive)	-0.348 (inactive)	-1.3 (inactive)	-0.171	-0.218	-0.0795	-0.264	1.05	1.88 (inactive)	-0.22	3.11 (inactive)	0.87 (inactive)	0.253 (inactive)	0.983 (inactive)	0.686	-0.00775 (inactive)	-1.9 (inactive)	-1.37	0.106
COC(=O)C(CC#Cc1ccc2c(c1)[C@]1(C(=O)N2)[C@H](C(N)=O)[C@H]2C(=O)O[C@H](c3ccccc3)[C@H](c3ccccc3)N2[C@@H]1c1ccc(O)cc1)C(=O)OC	-0.156	-0.229 (inactive)	0.182 (inactive)	-0.909 (inactive)	-1.09	-0.504	-0.372	0.488	-0.295	1.66 (inactive)	-0.696	14.5 (active)	1.23 (inactive)	0.974 (inactive)	0.37 (inactive)	0.331	1.32 (inactive)	0.297 (inactive)	1.1	0.685
CC(C)C(CO)N1C(=O)[C@@H]2C3C(=O)OCCC/C=C\[C@H]3OC23C=CCN(C(C)C)C(=O)[C@@H]13 (stereo not given in full)	-0.0608	0.303 (inactive)	0.333 (inactive)	-1.18 (inactive)	-0.643	0.0228	0.286	0.703	0.321	2.21 (inactive)	-0.142	-0.0173 (inactive)	-0.96 (inactive)	-0.677 (inactive)	-1.36 (inactive)	0.225	0.914 (inactive)	0.527 (inactive)	1.56	0.136
COC(=O)C1=CC(c2ccc(CO)cc2)=CC(C2CC2)N(C)C=C1C(=O)OC (stereo not given)	0.138	-3.85 (inactive)	-0.195 (inactive)	-1.75 (inactive)	0.226	0.203	-0.017	1.04	-0.154	2.75 (inactive)	0.223	7.02 (inactive)	0.548 (inactive)	-2.7 (inactive)	-0.382 (inactive)	3.99	-1.7 (inactive)	-0.0178 (inactive)	-1.69	0.981
O=C1O[C@@H](c2ccccc2)[C@@H](c2ccccc2)N2[C@@H](c3ccc(OCCO)cc3)[C@]3(C(=O)Nc4ccc(C#CC5(O)CCCCCC5)cc43)[C@@H](C(=O)NC[C@H](O)c3ccccc3)[C@H]12	0.432	-3.51 (inactive)	0.0776 (inactive)	-1.71 (inactive)	0.866	0.0827	1.2	0.711	0.855	2.35 (inactive)	0.339	1.21 (inactive)	0.484 (inactive)	-0.206 (inactive)	-0.863 (inactive)	1.13	1.37 (inactive)	1.14 (inactive)	0.427	0.71
C=CC[C@@H](OC(=O)Nc1ccc(SC)cc1)c1ccc(OCCO)cc1	-0.248	-0.89 (inactive)	14.4 (active)	-0.595 (inactive)	-0.761	-0.202	1.76	0.972	0.43	-0.0217 (inactive)	0.197	27.1 (active)	18.6 (active)	0.616 (inactive)	-0.016 (inactive)	-0.506	-2.02 (inactive)	-0.346 (inactive)	-2.26	1.13
CCOC(=O)C[C@H]1[C@H](OC(=O)c2ccc(C(=O)c3ccccc3)cc2)[C@@H](NC(=O)Cc2ccc(OC)cc2)c2cc(OCCCO)ccc2N1C(=O)Cc1ccc(OC)cc1	0.296	-0.69 (inactive)	2.14 (inactive)	-0.899 (inactive)	0.598	-0.122	0.226	0.413	0.697	1.89 (inactive)	0.357	4.37 (inactive)	-0.625 (inactive)	0.0901 (inactive)	-1.14 (inactive)	1	0.676 (inactive)	0.79 (inactive)	1.52	2.13
C=CCC(OC(C)=O)[C@@H]1[C@@H](N(Cc2ccc(-c3ccccc3)cc2)C(=O)c2ccc(-c3ccccc3)cc2)c2cc(OCCCO)ccc2N1C(=O)c1ccc(-c2ccccc2)cc1 (stereo not given in full)	0.144	0.534 (inactive)	-0.0247 (inactive)	-0.426 (inactive)	0.222	0.0439	0.276	0.0533	0.107	2.03 (inactive)	-0.0088	0.568 (inactive)	0.712 (inactive)	-0.181 (inactive)	0.0154 (inactive)	0.531	0.844 (inactive)	0.967 (inactive)	1.17	0.444
C=CCN1C(=O)[C@@]2(O[C@@H](CCn3cc(CCO)nn3)[C@H]([Si](C)(C)c3ccc(OC)cc3)[C@H]2C)c2cc(N3C(=O)c4cccc5cccc3c45)ccc21	0.662	-7.17 (inactive)	37.8 (active)	-3.77 (inactive)	0.854	0.0377	0.311	0.615	0.802	2.05 (inactive)	0.0318	16.4 (active)	3.97 (inactive)	-0.551 (inactive)	1.5 (inactive)	0.905	0.576 (inactive)	1.11 (inactive)	-0.148	-4.11
